From PubChem
Vif-A3G inh: blocks the Vif interaction with human APOBEC3G; AID 602310; Potency, µM (titrated, usually from 46.1 µM), without a hit: at the top dose activity, negative = active, actives largely listed as inhibitors; HeLa A3G-eYFP + Vif (tagged APOBEC3G with the HIV-1 protein that degrades it), YFP fluorescence, overnight; actives 0.076% (n = 410,000); Q9HC16; note: potency is the fitted concentration of half-maximal effect; % is set by controls: 0 for no effect and ±100 for the full control effect; nearly all actives have a fitted effect of over 60% in size
Target sequence (Q9HC16 whole entry, looked up): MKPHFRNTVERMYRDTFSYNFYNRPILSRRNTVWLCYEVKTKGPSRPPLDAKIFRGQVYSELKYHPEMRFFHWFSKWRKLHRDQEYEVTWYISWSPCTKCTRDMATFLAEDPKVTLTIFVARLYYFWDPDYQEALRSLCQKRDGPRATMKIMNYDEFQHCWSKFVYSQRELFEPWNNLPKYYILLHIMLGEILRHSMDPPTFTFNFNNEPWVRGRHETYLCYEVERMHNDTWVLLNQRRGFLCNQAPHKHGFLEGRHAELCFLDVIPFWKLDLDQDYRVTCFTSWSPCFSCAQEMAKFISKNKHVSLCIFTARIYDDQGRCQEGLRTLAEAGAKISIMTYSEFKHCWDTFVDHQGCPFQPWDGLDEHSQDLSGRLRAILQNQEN
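HeLa cells stably expressing Vif and C-terminally eYFP-tagged A3G, seeded overnight at 37 deg C, then exposed to compound by pintool overnight at 37 deg C. Rise in yellow fluorescence (Ex 488/Em 500-530, Acumen) marks blocked Vif-driven A3G degradation.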
SW480 rerep: induces DNA re-replication in SW480 colon adenocarcinoma cells. SW480 DNA re-replication, Hoechst DNA content imaging, 48 h. Potency, µM (titrated, usually from 46.1 µM), inactives show at the top dose re-replication activation, usual class: activators. actives 1.8% (n = 340,000). AID 624297; note: potency is the fitted concentration of half-maximal effect; % of control where 0% means no effect; nearly all actives have a fitted effect of over 55% in size
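Image-based DNA-content assay: after two days of treatment, nuclei were labelled with the DNA dye Hoechst and imaged, and hits were compounds raising the count of nuclei showing high fluorescence intensity.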
Giardia kill: Giardia lamblia killing; Giardia lamblia trophozoite viability; activity change, % at 7.66 µM, hits read low; actives 0.15% (n = 340,000); AID 540267; in the data active = activity change below about -80%; inconclusive = between about -30% and that limit;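 note: parasites exposed to compound for two days anaerobically before the ATP read; % is set by controls: 0 for no effect and ±100 for the full control effect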
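Trophozoites 100 cells/well + cpd; 48 hrs, 37 deg C, anaerobic. ATPLite 1-Step added, 15-30 min RT, luminescence read (ATP-based viability).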
IL-1B inflam inh: blocks inflammasome-driven IL-1 beta release | THP-1 LPS/ATP IL-1B secretion, AlphaLISA, 16 h; hits give low values | activity change, % at 57.5 µM | actives 4.7% (n = 360,000); in the data active = activity change below about -50%; inconclusive = mostly about -30% to -49%; note: % is set by controls: 0 for no effect and ±100 for the full control effect
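THP-1 cells pretreated 1 hr with compounds (up to 57.5 uM final), then stimulated with LPS (250 ng/mL final) plus ATP (1.25 mM final); secreted IL-1B measured by AlphaLISA after 16 hr, decreased signal indicating inhibition.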
Vif-A3F inh: blocks the Vif interaction with APOBEC3F. HeLa A3F-eYFP + Vif (tagged APOBEC3F with the HIV-1 protein that degrades it), YFP fluorescence increase. Potency, µM (titrated, usually from 46.1 µM), without a hit: at the highest dose activity, negative = active. actives 0.2% (n = 390,000). AID 602313; note: potency is the fitted concentration of half-maximal effect; % of control where 0% means no effect; nearly all actives have a fitted effect of over 65% in size
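HeLa cells stably expressing Vif plus C-terminally eYFP-tagged A3F were seeded, incubated overnight at 37 deg C, dosed with compound, incubated overnight again at 37 deg C. Yellow fluorescence (Ex 488/Em 500-530) reported blocked Vif-mediated A3F-eYFP degradation.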
MCF10A rereplic: induces DNA re-replication in MCF 10a normal breast cells; Potency, µM (doses to about 46.1 µM), without a hit: top-dose activity, positive = re-replication, most hits filed as activators; actives 2.9% (n = 350,000); MCF 10A DNA re-replication, Hoechst nuclear intensity, 48 h; note: potency is the fitted concentration of half-maximal effect; % of control where 0% means no effect; nearly all actives have a fitted effect of over 50% in size
* = called active by the depositor; ? = inconclusive; . = not tested or not shown; [ ] = another dose, or the depositor's remark. An excerpt weighted towards active compounds, which were near 6.9% of everything screened. Unless noted, calls come from the whole dose curve; as a rule, active = well fitted curve in the direction sought with a large enough effect; inconclusive = small, poorly fitted or top-dose-only effect, or another doubt; inactive = no such curve, though single readings can be large; an effect the other way counts as inactive or inconclusive.

SMILES	Vif-A3G inh	SW480 rerep	Giardia kill	IL-1B inflam inh	Vif-A3F inh	MCF10A rereplic
O=C(Nc1cccnc1Cl)c1cc2c(s1)-c1ccccc1OC2	1.5%	133.7%	15.1	9.3	-1.8%	18.4µM*
C[C@@H]1C(=O)O[C@@H]1[C@@H](C)CO[Si](c1ccccc1)(c1ccccc1)C(C)(C)C	-2.4%	.	11.8	.	.	.
Cc1cccn2c(=O)c3cc(C(=O)NC4CCCCC4)c(=N)n(Cc4ccc(F)cc4)c3nc12	-0.1%	1.3µM*	48.9	92.1	1.3%	?
Cc1cccc(/C=C/C(=O)c2ccc([N+](=O)[O-])o2)c1	?	?	?	-100.4*	-0.9%	11.6µM*
CCCSCCCNC(=O)c1sc2nc(C)cc(C)c2c1-n1cccc1	1.9%	.	.	.	5.6%	.
Cc1occc1C(=O)N/N=C/C(Br)=C/c1ccccc1	-13.5%	-1.1%	-8.1	-78.4*	?	16.5%
Cc1[nH]c2ccccc2c1SCc1nnc(SCc2ccc(Cl)cc2)n1C	3.3%	?	30.9	.	-6.4%	?
CCCN1CCC(=O)N(CCSc2ccc(Br)cc2)CC1	?	.	15.0	.	.	.
O=C(N/N=C/C=C/c1ccccc1)c1n[nH]c2c1CCC2	?	2.06µM*	-3.2	68.1	-15.2%	1.46µM*
Cc1cc(C)cc(NC(=O)Nc2ccc(-n3ccc(C(F)(F)F)n3)cc2)c1	-19.5%	?	-12.8	-76.9*	?	20.6µM*
Cc1ccc(CN=c2c([N+](=O)[O-])nn(-c3cccc(C)c3)n2O)cc1	-7.5%	11.3%	-83.4*	0.0	1.4%	-3.7%
Cc1ccccc1CNC(=O)c1cnc2sc(N3CCOCC3)nn2c1=O	-6.5%	.	.	.	-1.9%	.
COc1ccccc1N1CCN(CCCNC(=O)c2nnc(Cc3c(F)cccc3Cl)o2)CC1	0.1%	.	.	.	-0.8%	.
CC(=O)Oc1ccc(-c2csc(Nc3ccc(S(N)(=O)=O)cc3)n2)cc1	1.3%	-29.6%[1.84 µM]	-12.6	-79.8*	-2.2%	14.5%
O=C1C=C(c2ccccc2Oc2ccccc2)C[C@@H](c2ccc3c(c2)OCO3)C1	4.0%	11.6%[9.22 µM]	18.4	-58.0*	-0.3%	4.7%
O=C(CSc1ccc(Br)cc1)N1CCN(S(=O)(=O)c2ccccc2)CC1	2.2%	-3.9%	0.8	-8.7	-9.3%	3.9%
CCOC(=O)c1c(-c2ccccc2Cl)cn2ccccc12	-5.1%	3.3%	2.2	13.2	-9.0%	1.2%
COc1ccc(CCN2C(=O)CN(C3CCCCCC3)C(=O)C2c2ccc(C)cc2)cc1OC (centres undefined)	-4.9%	.	.	.	2.0%	.
COc1ccc(-c2ccc(C3C4C=CCCC4(C)C(=O)N3Cc3ccccc3)c(F)c2)cc1 (centres undefined)	1.8%	.	28.7	.	.	.
O=C1/C(=C\c2cccnc2)CCc2ccccc21	-22.9%	?	-16.0	-110.6*	3.1%	?
O=C1CCN(CCc2ccccc2)CCN1[C@H](CSc1ccccc1)Cc1ccccc1	1.6%	?	27.1	-64.3*	-18.1%	?
COc1ccccc1NC(=O)CSCc1cc(=O)c2cccc(Cl)c2[nH]1	-1.0%	.	.	.	0.4%	.
Cc1ccc(C(=O)NNC(=O)c2ccc(S(=O)(=O)N3CCCCC3)cc2)cc1	-2.9%	16.4µM*	-2.0	10.3	?	?
O=C(N/N=C/c1ccc(O)c(O)c1)NC12CC3CC(CC(C3)C1)C2	-2.7%	4.3%	-20.6	-81.7*	2.8%	1.3%
CCN(C(=O)c1cccs1)c1nc(-c2ccc(OC)cc2)cs1	-4.5%	?	-8.4	-19.9	8.6%	?
Cc1ccc(CCNC(=O)c2cc3ccccn3n2)cc1	6.2%	.	.	.	-3.4%	.
NC(=O)c1ncn([C@@H]2O[C@H](CNCc3c(OCc4ccccc4F)ccc4ccccc34)[C@@H](O)[C@H]2O)n1	-0.8%	-3.8%	7.2	-18.7	2.1%	-4.7%
CC(C)C[C@H]1CN([C@@H](Cc2ccccc2)CN2CCC[C@H]2CN2C(=O)C(=O)NC[C@@H]2Cc2ccc(O)cc2)C(=O)C(=O)N1CC1CCCCCC1	.	.	.	-89.2*	.	.
